# Laboratory results from ChEMBL document CHEMBL3433997, “St. Jude Leishmania screening dataset” (2016).
# Molecular target: Hexose transporter 1 (Plasmodium falciparum) (UniProt O97467)
# Experiment: ST_JUDE_LEISH: Cytotoxicity at 2uM final concentration against transgenic Leishmania Mexicana promastigotes LmPfHT that are glucose transport deficient and complemented with the Plasmodium falciparum hexose transporter. Activity is measured by DNA content using SYBR green in vitro
# Assay type: functional
row,Structure (SMILES),inhibition [%]
1,COc1ccc(N2CCN(CCCCNC(=O)c3ccc(NC(=O)c4ccc(C(F)(F)F)cc4)cc3)CC2)c(OC)c1,8.75
2,CC(CCc1ccccc1)NCC(O)c1ccc2c3c(cccc13)C(=O)N2C (stereo not given),0.34
3,C=CC(=O)Nc1ccc(Cl)cc1C(O)c1ccccc1 (stereo not given),2.07
4,Cc1nc(NCCCn2ccnc2)cc(-c2cncc(-c3ccc(OC(F)(F)F)cc3)c2)n1,5.92
5,CCN(CC)CCCC(C)Nc1cc(C)nc2cc(Cl)ccc12 (stereo not given),1.6
6,N#CC(c1ccc(Br)cc1)c1ccc2c(C(F)(F)F)cc(C(F)(F)F)nc2n1 (stereo not given),4.44
7,CC(C)(C)c1ccc(NC(=O)c2ccc(CN3CCCN(Cc4cccc(C#N)c4)CC3)cc2)cc1,7.31
8,Cc1ccccc1NC(=O)NC1CCN(CCCCCNC(=O)/C=C/c2ccc(Cl)c(Cl)c2)CC1,2.24
9,COc1ccc(-c2nc3c(N)nc(N)nc3nc2-c2ccccc2Cl)cc1.COc1ccc(-c2nc3nc(N)nc(N)c3nc2-c2ccccc2Cl)cc1,10.5
10,CN1CCN(CCCNCc2cccc(Nc3nccc(Nc4ccc(Oc5ccccc5)cc4)n3)c2)CC1,2.79
11,Cc1cc(SC(C)(C)C)cc2c(Cl)c(C(N)=O)cnc12,93.7
12,CCCCNC(=O)C1CCCN(C(=O)c2ccc(O)c(-c3ccc(Cl)c(Cl)c3)c2)C1 (stereo not given),1.16
13,Cc1cccc(C(=O)Nc2ccnc(N3CCC(N(C)Cc4cccc(C#N)c4)CC3)c2)c1,5.56
14,COCCN(CCOC)c1ncc(-c2ccsc2)c(-c2nc(C)c(C)s2)n1,0.1
15,Cc1cc(NC(=O)CCN2CCN(c3cccc(Cl)c3Cl)CC2)ccc1N1CCN(C(C)C)CC1,-0.39
16,COc1cccc(-c2nn(C)c3sc(C(=O)Nc4cccnc4)cc23)c1,-1.97
17,O=C(Nc1cccc(-c2ccc(-c3nc4cc(C(F)(F)F)ccc4[nH]3)s2)c1)c1ccncc1,8.56
18,Cc1cc(NC(=O)Nc2ccc(I)c(OCCN(C)C)c2)ccc1Br,7.25
19,FC(F)(F)c1ccc2[nH]c(-c3cccc(-c4ccc(CNCC5CCCO5)cc4)c3)nc2c1 (stereo not given),8.39
20,CC(CN(C)C)C(=O)Nc1cccc(-c2cccc(-c3nc4ccccc4[nH]3)c2)c1 (stereo not given),-0.62

row,Structure (SMILES),inhibition [%]
1,CN1CCC(N2CCN(Cc3ccc(-c4cccc(-c5nc6ccccc6[nH]5)c4)cc3)CC2)CC1,1.87
2,COc1ccc(C2CCN(C#N)C2)cc1OC1CCCC1 (stereo not given),17.2
3,Cn1ncc2c3c(CCN4CCC(NCc5cc6c(cn5)OCC6)CC4)c(Cl)cnc3ccc21,0.99
4,COc1cc([N+](=O)[O-])ccc1NC(=O)Nc1ccc(OC(F)(F)F)cc1,2.37
5,COc1ccc(CNC2CCCC2)cc1-c1ccc(S(=O)(=O)NCCN2CCCC2)s1,2.89
6,COc1ccc2cc(C(C)NC3CCN(c4cccc(NC(=O)c5ccncc5)c4)CC3)ccc2c1 (stereo not given),-0.06
7,CC(C)COc1ccc(Cl)cc1Cc1nc(-c2nc3ccc(CN4CCCC4)cc3[nH]2)co1,3.58
8,COc1cc(F)c2nccc([C@@H](O)CN3CCC(NCc4ccc5c(n4)NC(=O)CS5)CC3)c2c1,-1.04
9,Cc1cc(NC(=O)c2ccc(-c3ccccc3)cc2)no1,3.79
10,CCOc1c(OC)ccc2c1CCN(CCN1CCC(CNC(=O)c3ccc(-c4ccc(C(F)(F)F)cc4)cc3)CC1)C2,-0.64
11,O=C(NCCN1CCCCC1)c1cc2cc(-c3ccccc3)ccc2n1S(=O)(=O)c1ccccc1,74.7
12,Cc1cc(N2CCCN(CC3CCCCC3)CC2)nc(Nc2ccc(Br)cc2)n1,6.86
13,Cc1cc2c(cc1C(F)(F)F)N(C(=O)Nc1ccc(C(=O)NCCN3CCCC3)cc1)CC2,1.86
14,OCCN1CCN(c2nc(Nc3cccc(F)c3)c3cnn(-c4ccccc4)c3n2)CC1,0.94
15,CCCN(Cc1nnc(-c2ccco2)o1)C(=O)C1CCCN(C(=O)c2ccc(Cl)cc2)C1 (stereo not given),0.73
16,CCC(CC)n1c(C)cc2c3c(N)nc(N)nc3ccc21,90
17,CCc1c[nH]c2c(N3CCCS3(=O)=O)cc(C(=O)N[C@@H](Cc3ccccc3)[C@H](O)CNC(C)(C)CCCC(C)C)cc12,2.29
18,CCCNCc1ccc(-c2ccc(CNC3Cc4ccccc4C3)cc2)nc1,2.5
19,CCCC(C)n1ccc2c3c(N)nc(N)nc3ccc21 (stereo not given),56.9
20,Cc1cccc2nc(-c3cccc(-c4cccc(CNCCc5ccncc5)c4)c3)[nH]c12,1.2

# Molecular target: Glucose transporter (Leishmania mexicana) (UniProt O61059)
# Experiment: ST_JUDE_LEISH: Cytotoxicity at 2uM final concentration against transgenic Leishmania Mexicana promastigotes LmGT2 that are glucose transport deficient and complemented with the L. Mexicana glucose transporter 2. Activity is measured by DNA content using SYBR green in vitro
# Assay type: functional
row,Structure (SMILES),inhibition [%]
1,COc1ccc(N2CCN(CCCCNC(=O)c3ccc(NC(=O)c4ccc(C(F)(F)F)cc4)cc3)CC2)c(OC)c1,9.19
2,CC(CCc1ccccc1)NCC(O)c1ccc2c3c(cccc13)C(=O)N2C (stereo not given),-0.76
3,C=CC(=O)Nc1ccc(Cl)cc1C(O)c1ccccc1 (stereo not given),2.36
4,Cc1nc(NCCCn2ccnc2)cc(-c2cncc(-c3ccc(OC(F)(F)F)cc3)c2)n1,3.04
5,CCN(CC)CCCC(C)Nc1cc(C)nc2cc(Cl)ccc12 (stereo not given),0.08
6,N#CC(c1ccc(Br)cc1)c1ccc2c(C(F)(F)F)cc(C(F)(F)F)nc2n1 (stereo not given),0.48
7,CC(C)(C)c1ccc(NC(=O)c2ccc(CN3CCCN(Cc4cccc(C#N)c4)CC3)cc2)cc1,4.99
8,Cc1ccccc1NC(=O)NC1CCN(CCCCCNC(=O)/C=C/c2ccc(Cl)c(Cl)c2)CC1,1.9
9,COc1ccc(-c2nc3c(N)nc(N)nc3nc2-c2ccccc2Cl)cc1.COc1ccc(-c2nc3nc(N)nc(N)c3nc2-c2ccccc2Cl)cc1,6.97
10,CN1CCN(CCCNCc2cccc(Nc3nccc(Nc4ccc(Oc5ccccc5)cc4)n3)c2)CC1,0.79
11,Cc1cc(SC(C)(C)C)cc2c(Cl)c(C(N)=O)cnc12,85.8
12,CCCCNC(=O)C1CCCN(C(=O)c2ccc(O)c(-c3ccc(Cl)c(Cl)c3)c2)C1 (stereo not given),0.69
13,Cc1cccc(C(=O)Nc2ccnc(N3CCC(N(C)Cc4cccc(C#N)c4)CC3)c2)c1,4.5
14,COCCN(CCOC)c1ncc(-c2ccsc2)c(-c2nc(C)c(C)s2)n1,1.83
15,Cc1cc(NC(=O)CCN2CCN(c3cccc(Cl)c3Cl)CC2)ccc1N1CCN(C(C)C)CC1,-2.11
16,COc1cccc(-c2nn(C)c3sc(C(=O)Nc4cccnc4)cc23)c1,-0.35
17,O=C(Nc1cccc(-c2ccc(-c3nc4cc(C(F)(F)F)ccc4[nH]3)s2)c1)c1ccncc1,7.24
18,Cc1cc(NC(=O)Nc2ccc(I)c(OCCN(C)C)c2)ccc1Br,6.57
19,FC(F)(F)c1ccc2[nH]c(-c3cccc(-c4ccc(CNCC5CCCO5)cc4)c3)nc2c1 (stereo not given),6.46
20,CC(CN(C)C)C(=O)Nc1cccc(-c2cccc(-c3nc4ccccc4[nH]3)c2)c1 (stereo not given),3.87

row,Structure (SMILES),inhibition [%]
1,CN1CCC(N2CCN(Cc3ccc(-c4cccc(-c5nc6ccccc6[nH]5)c4)cc3)CC2)CC1,1.93
2,COc1ccc(C2CCN(C#N)C2)cc1OC1CCCC1 (stereo not given),11.1
3,Cn1ncc2c3c(CCN4CCC(NCc5cc6c(cn5)OCC6)CC4)c(Cl)cnc3ccc21,0.05
4,COc1cc([N+](=O)[O-])ccc1NC(=O)Nc1ccc(OC(F)(F)F)cc1,-2.01
5,COc1ccc(CNC2CCCC2)cc1-c1ccc(S(=O)(=O)NCCN2CCCC2)s1,3.68
6,COc1ccc2cc(C(C)NC3CCN(c4cccc(NC(=O)c5ccncc5)c4)CC3)ccc2c1 (stereo not given),-1.47
7,CC(C)COc1ccc(Cl)cc1Cc1nc(-c2nc3ccc(CN4CCCC4)cc3[nH]2)co1,3.07
8,COc1cc(F)c2nccc([C@@H](O)CN3CCC(NCc4ccc5c(n4)NC(=O)CS5)CC3)c2c1,-1.38
9,Cc1cc(NC(=O)c2ccc(-c3ccccc3)cc2)no1,4.2
10,CCOc1c(OC)ccc2c1CCN(CCN1CCC(CNC(=O)c3ccc(-c4ccc(C(F)(F)F)cc4)cc3)CC1)C2,0.24
11,O=C(NCCN1CCCCC1)c1cc2cc(-c3ccccc3)ccc2n1S(=O)(=O)c1ccccc1,55.4
12,Cc1cc(N2CCCN(CC3CCCCC3)CC2)nc(Nc2ccc(Br)cc2)n1,-2.12
13,Cc1cc2c(cc1C(F)(F)F)N(C(=O)Nc1ccc(C(=O)NCCN3CCCC3)cc1)CC2,-0.08
14,OCCN1CCN(c2nc(Nc3cccc(F)c3)c3cnn(-c4ccccc4)c3n2)CC1,-2.4
15,CCCN(Cc1nnc(-c2ccco2)o1)C(=O)C1CCCN(C(=O)c2ccc(Cl)cc2)C1 (stereo not given),-0.96
16,CCC(CC)n1c(C)cc2c3c(N)nc(N)nc3ccc21,70.8
17,CCc1c[nH]c2c(N3CCCS3(=O)=O)cc(C(=O)N[C@@H](Cc3ccccc3)[C@H](O)CNC(C)(C)CCCC(C)C)cc12,0.89
18,CCCNCc1ccc(-c2ccc(CNC3Cc4ccccc4C3)cc2)nc1,1.53
19,CCCC(C)n1ccc2c3c(N)nc(N)nc3ccc21 (stereo not given),29.7
20,Cc1cccc2nc(-c3cccc(-c4cccc(CNCCc5ccncc5)c4)c3)[nH]c12,-1.48
